Compound activity deposited in PubChem BioAssay by National Center for Advancing Translational Sciences (NCATS).
BAZ2B inh – inhibitors of human BAZ2B bromodomain; Q9UIF8; AlphaScreen BAZ2B-H3K14Ac peptide displacement; Potency, µM (series often up to 114 µM), without a hit: at the top dose activity change, negative = inhibition, usual class: inhibitors; 360,000 compounds, 4.4% hits; note: % is set by controls: 0 for no effect and ±100 for the full control effect; nearly all actives have a fitted effect of over 60% in size
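Complex of BAZ2B and biotin-H3K14Ac (50 nM apiece) forms over 30 min at RT, then faces library compounds up to 110 uM for another 30 min; AlphaScreen beads added, 20 min dark incubation, luminescence read.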
G9a inh – inhibitors of human histone lysine methyltransferase G9a. Q96KQ7. G9a H3K9 monomethylation, AlphaScreen, 2 h. Potency, µM (series often up to 102 µM), for the others: at the top dose activity, negative = inhibition, most hits filed as inhibitors. 350,000 compounds, 8.8% hits. AID 504332; note: % is set by controls: 0 for no effect and ±100 for the full control effect; nearly all actives have a fitted effect of over 75% in size
Target sequence (Q96KQ7 913-1193 limits assumed): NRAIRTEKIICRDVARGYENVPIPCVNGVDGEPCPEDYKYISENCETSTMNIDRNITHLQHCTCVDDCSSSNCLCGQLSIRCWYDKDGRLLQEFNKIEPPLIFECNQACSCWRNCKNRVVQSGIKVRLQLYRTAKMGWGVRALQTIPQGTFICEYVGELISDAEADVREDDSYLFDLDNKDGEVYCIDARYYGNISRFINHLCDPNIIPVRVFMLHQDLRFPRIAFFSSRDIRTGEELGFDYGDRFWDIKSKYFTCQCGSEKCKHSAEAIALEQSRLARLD
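Compounds were preincubated with 20 nM G9a for 15 min, after which biotinylated H3K9 peptide (500 nM) and SAM (20 uM) started a 2 h room-temperature reaction. Monomethylated product was quantified by antibody-based AlphaScreen chemiluminescence.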
JMJD2A Tudor – JMJD2A Tudor domain (human) inhibition | O75164 | AlphaScreen JMJD2A-Tudor / H3K4me3 peptide binding | Potency, µM (series often up to 114 µM), for inactives: top-dose activity change, negative = inhibition, usual class: inhibitors | 390,000 compounds, 4.4% hits; note: % is set by controls: 0 for no effect and ±100 for the full control effect; nearly all actives have a fitted effect of over 50% in size
L3MBTL1 inh – L3MBTL1 (human) inhibition | 230,000 compounds, 0.66% hits | Potency, µM (titrated, usually from 57.1 µM), without a hit: top-dose activity, negative = inhibition, usual class: inhibitors | AlphaScreen L3MBTL1–H3K9me1 peptide binding | Q9Y468; note: % is set by controls: 0 for no effect and ±100 for the full control effect; nearly all actives have a fitted effect of over 60% in size
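L3MBTL1 50 nM + b-AHA-H3(1-15)K9me1 75 nM, 30 min RT; compound added, 30 min RT; streptavidin donor/Ni-chelate acceptor beads 10 ug/mL each final, 30 min RT dark; AlphaScreen read.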
HP1b chromo inh – HP1-beta chromodomain-methylated histone interaction inhibition | P83916 | AlphaScreen HP1-beta / biotin-H3K9me3 peptide binding | Potency, µM (highest dose often 114 µM), for the others: at the top dose activity change, negative = inhibition, hits mostly inhibitors | 390,000 compounds, 0.56% hits; note: nearly all actives have a fitted effect of over 70% in size
Target sequence (P83916 whole entry, looked up): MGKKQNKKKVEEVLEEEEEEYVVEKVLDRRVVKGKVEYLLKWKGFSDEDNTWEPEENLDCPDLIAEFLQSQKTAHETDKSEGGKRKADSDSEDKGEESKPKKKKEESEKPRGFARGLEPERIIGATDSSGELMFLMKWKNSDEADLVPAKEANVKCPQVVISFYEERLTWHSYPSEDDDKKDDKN
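HP1-beta protein (50 nM final) preincubated 30 min at room temperature with biotinylated H3(1-18)K9me3 peptide (50 nM) in PBS pH 7.4, 0.01% Tween-20, then compound added for 30 min. AlphaScreen streptavidin donor/nickel chelate acceptor beads (10 ug/mL final), 30 min dark, luminescence read.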
The depositor's hits bear a star; ? = inconclusive; . = not tested or not shown; ! = a repeat was not active; [ ] = remark or other dose. The list is not random: actives were taken first. Their share in the collection is about 11%. Calls come from the whole dose curve; as a rule, active = well fitted inhibition curve with a large enough effect; inconclusive = small, poorly fitted or top-dose-only effect; inactive = no such curve, though single readings can be large or run the other way. Potency is the fitted concentration of half-maximal effect.

SMILES	BAZ2B inh	G9a inh	JMJD2A Tudor	L3MBTL1 inh	HP1b chromo inh
CCN1CCN(c2cc(C)c3cc(NC(=S)NCCCOC)ccc3n2)CC1	-14.8%	?	-12.8%	.	15.0%
COC(=O)c1ccc(C2Nc3c(C)cccc3-c3cc(C)nn32)cc1 (stereo not given)	-21.6%	1.2%[59 µM]	-19.9%	.	19.9%
O=C(CC1(O)C(=O)Nc2ccccc21)c1ccc(-n2cccc2)cc1 (stereo not given)	?	?	-18.3%	-8.8%	-11.4%
Cc1cccc(CNC(=O)Cn2c(-c3cccs3)cc3ccccc32)c1	6.0%	8.0%[59 µM]	-0.7%	.	65.2%
CCN1C(=O)[C@@H]2Cc3c([nH]c4ccccc34)C(c3ccc(OC)cc3)N2C1=S (stereo not given in full)	-30.0%	35.5µM*	?	.	1.3%
CC(=O)Nc1cc(NC(C)=O)cc(C(=O)N2CCCC3CCCCC32)c1 (stereo not given)	50.1µM*	50.1µM*	56.2µM*	.	?
O=C(NCC1CCCO1)c1sc(=S)n2c1[nH]c(=O)c1ccc(C(=O)N3CCCCC3)cc12 (stereo not given)	?	44.7µM*	?	-8.5%	-23.9%
Cc1ccc(Nc2nnc(SCC(=O)Nc3cccc(S(=O)(=O)NC4=NCCCCC4)c3)s2)cc1	?	-2.2%[2.33 µM]	-35.8%	-6.9%	0.3%
O=C(c1ccc(C(=O)N2CCN(c3ccccc3F)CC2)nc1)N1CCN(c2ccccc2F)CC1	-15.9%	?	79.4µM*	5.2%	9.8%
O=C(CNc1cccc(Cl)c1)NNC(=S)NCc1ccccc1	-22.1%	?	-33.1%	-15.6%	4.2%
Cc1c(Cl)ccc2c(C(=O)NC(C)c3ccncc3)cc(-c3ccncc3)nc12 (stereo not given)	-17.7%	-16.2%[59 µM]	.	-16.7%	.
O=C(O)Cn1cccc1C(=O)c1ccccc1	5.6%	56.2µM*	20.1%	2.6%	56.4%
CCOC(=O)CC(=O)CSc1ccc2nnc(-c3ccc(F)cc3)n2n1	6.3%	-6.4%	-2.6%	-5.7%	28.2%
Cc1sc2ncnc(N3CCN(Cc4ccccc4)CC3)c2c1-c1ccccc1	31.6µM*	-18.5%	?	.	?
CC(=O)c1ccc(NC(=O)COCc2cc(-c3ccco3)on2)cc1	-21.5%	-3.4%[59 µM]	?	.	16.5%
O=C(NS(=O)(=O)Nc1ccccc1)C1=C(N2CCCC2)COC1=O	.	.	100µM*	-6.1%	28.3%
CCCOc1ccc(/C=N/Nc2ccc(C(=O)O)cc2)c(OCCC)c1	?	39.8µM*	?	-6.5%	-14.8%
CCOC(=O)N1CCN(/[N+]([O-])=N/Oc2ccc([N+](=O)[O-])cc2[N+](=O)[O-])CC1C (stereo not given)	.	.	-26.9%	.	9.8%
CCOc1ccc(S(=O)(=O)n2nc(C)c(S(=O)(=O)N3CCCCC3)c2C)cc1	-10.2%	-1.2%[59 µM]	-29.4%	.	2.5%[57 µM]
O=[N+]([O-])c1ccc(CN2CCCCCC2)cc1	-1.6%	?	-13.3%	-1.8%	37.7%
COc1cc(/C=C2/NC(=O)N(CC(=O)Nc3cccc(C)c3)C2=O)ccc1OCC(N)=O	-17.1%	20.1%	20µM*	-1.4%	?
O=C(O)c1cccc(-n2c(/C=C/c3ccc([N+](=O)[O-])cc3)nc3ccccc3c2=O)c1	-29.6%	70.8µM*	-25.2%	-1.8%	6.9%
CC(C)c1cc(=O)n2[nH]c(N)nc2n1	-27.2%	79.4µM*	-46.5%	1.6%	3.3%
O=S(=O)(O)c1ccc(SCc2ccccc2)nc1	.	.	89.1µM*	.	24.5%
COc1ccc(CCNCC(=O)Nc2ccc(C)c(Br)c2)cc1OC	?	39.8µM*	50.1µM*	-0.1%	?
SMILES	BAZ2B inh	G9a inh	JMJD2A Tudor	L3MBTL1 inh	HP1b chromo inh
COCCN1C(=O)c2[nH]nc(-c3ccccc3O)c2C1c1ccc(Cl)c(Cl)c1 (stereo not given)	-35.8%	7.7%[59 µM]	?	.	38.4%
Clc1ccccc1CN1CCN(/N=C/c2ccncc2)CC1	44.7µM*	44.7µM*	?	?	-5.9%
CC(=O)c1sc(NC(=O)CCCOc2ccc(Cl)cc2)nc1C	79.4µM*	?	-19.0%	6.3%	28.0%
O=C(NC(=S)N1CCCc2ccccc21)c1ccc(Br)cc1	-32.4%	44.7µM*	?	-6.6%	1.2%
COc1ccccc1C(=O)Nc1ccc(C(=O)OCc2cc(=O)n3c4c(sc3n2)CCCC4)cc1	?	-1.3%[59 µM]	?	.	32.8%
Cc1ccc(-c2ccc(SCC(=O)N3CCCc4ccccc43)nn2)cc1	?	?	.	-10.4%	.
O=C(/C(=C/O)N=Nc1ccc(Cl)cc1)c1ccncc1	31.6µM*	16.6%[0.501 µM]	?	-12.5%	-50.0%
COCCn1c(N)c(N(Cc2ccccc2)C(=O)CSCC(=O)Nc2ccc(OC)cc2)c(=O)[nH]c1=O	7.1%	-32.3%	0.7%	3.1%	23.0%
O=C(CN1CCN(c2ccccc2O)CC1)Nc1cc([N+](=O)[O-])ccc1Cl	-35.1%	44.7µM*	-34.5%	-15.9%	3.3%[57 µM]
CCCCOC(=O)C(C)Nc1n[nH]c(=S)[nH]c1=O (stereo not given)	?	?	11.2µM*	.	-11.2%
CCCNC(=O)c1ccc2c(c1)sc1nc(-c3ccc(C)cc3)cn12	-1.6%	2.8%[59 µM]	-6.2%	.	35.3%
CC(C)CCNC(=O)CN1C(=O)c2cccnc2Oc2ccccc21	4.5%	7.5%[59 µM]	-14.1%	.	3.6%
N#C/C(=C/c1ccc(N2CCCC2)c([N+](=O)[O-])c1)c1nc2ccccc2[nH]1	-4.6%	11.3%[2.33 µM]	-11.6%	-7.0%	7.8%
COc1ccc(-c2cn3nc(N4CCC(C(=O)Nc5cc(Cl)ccc5C)CC4)sc3n2)cc1	0.7%	-0.7%[59 µM]	-24.4%	.	-5.2%
Cc1ccc(C(=O)CSc2nnc(-c3cccs3)n2C)o1	8.5%	50.1µM*	-0.7%	.	38.1%
O=C(/C=C/c1ccco1)N1CCC(Cc2ccccc2)CC1	50.1µM*	31.6µM*	50.1µM*	-27.2%	-38.5%
O=C(O)C(=O)/C(=C\c1cccc2ccccc12)c1ccc2ccccc2n1	3.6%	8.3%	-17.9%	.	42.6%
CC(C)c1ccc(N(CC(=O)NC2CCCCC2)C(=O)CCC(=O)Nc2ccccn2)cc1	-0.2%	9.5%	-15.8%	.	19.3%
Cc1ccc(/C=N/N(C)C2=NS(=O)(=O)c3ccccc32)o1	22.3%	39.8µM*	.	-12.1%	.
COc1ccc(NC(=O)CN2CCN(c3ccc(F)cc3)CC2)cc1	-14.3%	-1.8%	25.1µM*	.	-2.2%
Cn1c(C23CC4CC(CC(C4)C2)C3)n[nH]c1=S	6.3%	22.4µM*	5.62µM*	10.5%	-0.1%
CC(=O)N1CCN(C(=O)c2ccc(OC3CCN(Cc4ccccn4)CC3)cc2)CC1	-28.7%	70.8µM*	-4.1%	.	22.3%[57 µM]
